The whole screen tested about 360,000 compounds, of which about 3,700 (1%) were called active. Cut-off read from the data, not from the text of the source: active = activation above about 30%; inactive = the rest. The list comes from a sample in which actives are over-represented; it also holds similar structures and randomly drawn compounds.

The target of this experiment is D(1A) dopamine receptor (Homo sapiens) (UniProt P21728). Put plainly: Allosteric Agonists of the Human D1 Dopamine Receptor: qHTS. Note: 0% is about no effect. Particulars: HEK293 T-REx D1 cells, calcium flux, agonist mode; at 2 µM; hits give high values. From the text: NIH Chemical Genomics Center [NCGC] NIH Molecular Libraries Probe Centers Network [MLPCN] MLPCN Grant: NS064831-01 Assay Submitter (PI): David Sibley Dopamine receptors (DARs) are involved in the etiology and/or therapy of a number of neuropsychiatric and endocrine disorders. For instance, all receptor-based antiparkinsonian drugs work via stimulating the D1 DAR subtype whereas all FDA-approved antipsychotic agents are antagonists of this receptor. […] There are three different types of allosteric modulators that we are seeking, two of which will stimulate or augment receptor signaling, allosteric agonists and potentiators, while the third, allosteric antagonists, will attenuate receptor signaling. The present primary screening assay measures compound agonism by tracking calcium flux in a […], inducible Hek293 Trex D1 cell line.
Chain of D(1A) dopamine receptor (Homo sapiens) (P21728 whole entry, looked up): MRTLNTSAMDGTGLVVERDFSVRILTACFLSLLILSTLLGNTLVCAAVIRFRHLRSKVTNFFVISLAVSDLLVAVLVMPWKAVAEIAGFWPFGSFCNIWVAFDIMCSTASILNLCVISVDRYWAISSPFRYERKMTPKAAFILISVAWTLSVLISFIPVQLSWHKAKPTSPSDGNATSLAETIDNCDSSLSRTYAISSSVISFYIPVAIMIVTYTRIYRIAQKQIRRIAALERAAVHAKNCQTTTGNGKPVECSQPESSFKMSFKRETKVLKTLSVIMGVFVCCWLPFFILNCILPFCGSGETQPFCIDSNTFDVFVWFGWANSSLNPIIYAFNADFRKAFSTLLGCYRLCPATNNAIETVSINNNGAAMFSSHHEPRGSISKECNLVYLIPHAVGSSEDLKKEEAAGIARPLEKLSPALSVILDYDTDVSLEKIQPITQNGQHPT
Freshly passaged cells are plated in 1536 well black, clear bottom plates at a density of 4000 cells/well in 3 ul of complete media containing 1x tetracycline inducer. After an overnight incubation at […] in 5% CO2, cells are loaded with 2 ul of the no wash Calcium Assay Kit (ABD Bioquest) and incubated at room temperature for 30 to 90 minutes. Agonist read: A 10 cycle (1 second/cycle) baseline measurement is taken and then the FDSS online 1536 pintool delivers 23 nl of compound library (as well as dopamine controls) to the plate. The plate is measured for kinetically at 1 cycle/sec for 180 seconds and is considered to be the agonist portion of the assay (eg, compounds which activate a positive calcium response during this portion are flagged as potential agonists). Following the 180 second read, 1 ul of either an EC20 (positive modulation assay) or EC80 (negative modulation assay) is delivered by an onboard pipette head. Measurements are taken kinetically for an additional 180 seconds.
(In qHTS, concentration-response curves come from the screen itself.)
`Cc1ccccc1CNC(=O)CCCn1nc(C)c2sc3ccccc3c2c1=O`: the activation is 5.39% (inactive).

On to `CC(NC(=O)COC(=O)c1ccc(Cl)cc1O)c1ccc(F)cc1` (stereo not drawn), for which the activation is 40% (active).

For `CCN(CC)CCN(C(=O)c1ccc(N2C(=O)CCC2=O)cc1)c1nc2cc3c(cc2s1)OCO3`, the activation was 5.63% (inactive).

With `CCN(CC)c1ccc(NC(=O)Cn2nc3c(cc2=O)CCCC3)c(C)c1`, the activation is -0.284% (inactive).

`O=c1n(Cc2cccc(C(F)(F)F)c2)c2ccccc2c2nc(-c3ccccc3)nn12`: the activation was 5.18% (inactive).

With `CC(C)N(Cc1ccccc1)C(=S)Nc1ccc(OC(F)F)cc1`, the activation was 15.8% (inactive).

In the case of `COc1ccc(C(=O)N2CCC(C(=O)Nc3ccc(C)cc3)CC2)cc1`, the activation was 1.17% (inactive).

As for `COc1ccc(S(=O)(=O)NCc2cccn2Cc2cccc(C)c2)cc1Cl`, the activation is 33.8% (active).

In the case of `CC(=O)N1c2ccccc2N(Cc2ccc([N+](=O)[O-])cc2)C(=O)C1(C)C`, the activation is 2.19% (inactive).

For the compound `CCC(=O)c1ccc(OCC(=O)N(CC)CC2COc3ccccc3O2)cc1` (stereo not drawn), the activation is 3.24% (inactive).

Regarding `O=C(NCCCN1CCOCC1)c1ccc2c(c1)N(Cc1cccc(F)c1)C(=O)c1ccccc1S2`, the activation was 37.5% (active).

For `Cc1ccccc1S(=O)(=O)N1[C@@H](c2cccc(Cl)c2)C(C(=O)O)=CC[C@H]1c1ccc(Cl)cc1`, the activation was 2.18% (inactive).

Take `CCC(Oc1ccccc1)C(=O)NCc1cccnc1` (stereo not drawn): the activation is 1.93% (inactive).

Regarding `COc1ccc(C)cc1NC(=O)C(OC(=O)c1cccc(S(=O)(=O)N(C)c2ccccc2)c1)c1ccccc1` (stereo not drawn), the activation is 0.857% (inactive).

Take `CCOc1ccc(C(O)Cn2c(=N)n(CCN3CCCCC3)c3ccccc32)cc1` (stereo not drawn): the activation is 0.859% (inactive).

For `Cc1cc(C(=O)Nc2cccc(C(F)(F)F)c2)c2c(C)nn(-c3cccc(F)c3)c2n1`, the activation is 19.5% (inactive).

As to `CCOC(=O)CC1COCCN1C(=O)c1cc(COc2ccc(F)c(F)c2)on1` (stereo not drawn), the activation was 43.4% (active).

With `Cc1ccc(CNC(=O)c2ccccc2CCc2ccccc2)cc1`, the activation is 4.45% (inactive).

For `Cc1nn(C)c(C)c1Sc1ccccc1N`, the activation was 37.1% (active).

In the case of `COc1cc(NC(=O)c2cc3ccc4cccnc4c3[nH]2)cc(OC)c1OC`, the activation is -0.0279% (inactive).

With `CCOC(=O)c1ccc(CSc2nnc3cc(C)c4ccccc4n23)cc1`, the activation was 4.34% (inactive).

With `CCOc1ccc(S(=O)(=O)Nc2cccc(C(=O)NCC3(N4CCCCC4)CCCCC3)c2)cc1`, the activation was 5.67% (inactive).

Regarding `c1ccc(-n2nnnc2NC2CCCCCC2)cc1`, the activation was 112% (active).

As for `CCOc1cc(CNC(=O)c2sc3ncnc(N(C)C4CCCCC4)c3c2C)ccc1OC`, the activation is 2.38% (inactive).

For the compound `COc1cccc(C(=O)NCC(=O)OCc2cc(=O)n3ccsc3n2)c1`, the activation was -0.454% (inactive).

`O=C(/C=C/c1cn(CC(O)CN2CCc3ccccc32)c2ccccc12)c1ccc(Br)cc1` (stereo not drawn): the activation is 11.4% (inactive).

As to `CCOc1ccccc1NC(=O)C1CCCN(S(=O)(=O)c2cn(C)cn2)C1` (stereo not drawn), the activation is -2.08% (inactive).

As to `COC(=O)c1cc(S(=O)(=O)NC2CCN(Cc3ccccc3)CC2)cn1C`, the activation was 6.94% (inactive).

Consider `CC(C)C(=O)Nc1nc2c(s1)CC(C(C)(C)C)CC2` (stereo not drawn), for which the activation was 1.03% (inactive).

`O=C(Cn1cnc2c(oc3ccccc32)c1=O)Nc1ccc(OC(F)(F)F)cc1`: the activation is 26.6% (inactive).

`Cc1ccccc1CSc1nnc(-c2ccccc2)c(=O)[nH]1`: the activation was 0.158% (inactive).

For `COCCN(Cc1ccccc1)C(=O)Cc1ccc(S(=O)(=O)N2CCOCC2)s1`, the activation is 134% (active).

For the compound `Cc1c(NC(=O)c2cc(-c3ccc(Cl)s3)nc3ccccc23)c(=O)n(-c2ccccc2)n1C`, the activation is 0.635% (inactive).

As to `CCCn1c(C)cc(/C=C(\C#N)C(=O)OCC(=O)N(C)c2c(N)n(Cc3ccccc3)c(=O)[nH]c2=O)c1C`, the activation was 1.98% (inactive).

Regarding `COc1ccc(S(=O)(=O)Nc2cccc3cccnc23)c(N)c1`, the activation is 4.45% (inactive).

Consider `O=C(OCCN=C1NS(=O)(=O)c2ccccc21)c1cccc([N+](=O)[O-])c1`, for which the activation was 3% (inactive).

Turning to `O=C(CCS(=O)(=O)c1ccccc1)N(Cc1cccnc1)c1nc2c(F)cccc2s1`, the activation was 7.8% (inactive).

On to `COc1ccc(N(CC(=O)NCCc2ccc(Cl)cc2)S(=O)(=O)c2c(C)nn(C)c2C)cc1`, for which the activation was 0.495% (inactive).

`CCc1ccccc1N1C(=O)CN(S(=O)(=O)CC)CC1(C)C(=O)NC1CCCCC1` (stereo not drawn): the activation was 0.155% (inactive).

For `CC(=O)c1c(Nc2ccccc2)sc(C(=O)c2ccccc2)c1C`, the activation was 5.07% (inactive).

Regarding `CCCOc1ccc(C(=O)Nc2ccc3oc(-c4cccc(Cl)c4Cl)nc3c2)cc1`, the activation is 1.7% (inactive).

On to `COc1ccc(C2(C)NC(=O)N(CC(=O)c3ccc4c(c3)OCO4)C2=O)cc1` (stereo not drawn), for which the activation was 38.5% (active).

In the case of `COc1ccc(Cl)cc1N(C)C(=O)c1cc2c(=O)oc3ccc(C)cc3c2s1`, the activation was 1.68% (inactive).

Turning to `O=c1c2ccccc2[nH]c(=S)n1CCN1CCC(=C(c2ccc(F)cc2)c2ccc(F)cc2)CC1`, the activation is 0.942% (inactive).

With `CCOC(=O)c1cc2c(=O)n3ccccc3nc2n(Cc2ccco2)c1=NC(=O)c1ccc(F)cc1`, the activation was -0.478% (inactive).

Consider `O=Cc1cn(-c2ccccc2)nc1-c1ccccn1`, for which the activation is -0.0617% (inactive).

For `COc1ccc(C(=O)CN2C(=O)NC(C)(c3ccc(C)cc3)C2=O)cc1OC` (stereo not drawn), the activation was 26.6% (inactive).

Consider `O=C1NC(=O)C2C1C(c1ccc([N+](=O)[O-])cc1)=NN2Cc1ccccc1` (stereo not drawn), for which the activation was 44.8% (active).

`CCN1CCN(CCNC(=O)c2ccc(/C=C3/Sc4ccccc4N(Cc4cccc(C)c4)C3=O)cc2)CC1`: the activation is 48.6% (active).

Turning to `COc1ccc(C(=O)C2CCCN(S(=O)(=O)c3cccc(C)c3)C2)c(C)c1` (stereo not drawn), the activation was 12.7% (inactive).

Turning to `CCOC(=O)c1c(S(=O)(=O)NCC(=O)Nc2ccc(Cl)c(C(F)(F)F)c2)c(C)n(C)c1C`, the activation was 6.5% (inactive).

On to `Cc1c(NC(=S)NCc2ccc(F)cc2)cccc1[N+](=O)[O-]`, for which the activation is 31.7% (active).

Consider `CCOc1ccc(NC(=O)Cn2cc(C(=O)c3ccc(C)cc3)c(=O)c3cc4c(cc32)OCCO4)cc1`, for which the activation is 4.93% (inactive).

Turning to `CCCCCCc1cc2cc(-c3nnc(-c4ccccc4)o3)c(=O)oc2cc1O`, the activation was 297% (active).

For the compound `COc1ccc(-c2nc(CN3CCC(C(=O)NCc4ccccc4)CC3)c(C)o2)cc1OC`, the activation is -1.51% (inactive).

For `O=C(Nc1ccccc1C(F)(F)F)c1cc(-c2ccc(O)cc2)on1`, the activation is 76.6% (active).

On to `CCc1ccc(NC(=O)CCCc2nnc3n(CCCOC)c(=O)c4sccc4n23)cc1`, for which the activation is 2.87% (inactive).

For `N#Cc1nc(Nc2cc(F)cc(Cl)c2)nc(NC2CCCC2)n1`, the activation was 11.1% (inactive).

Turning to `CCc1ccc(-c2nn(-c3ccccc3C)cc2C(=O)N2CCN(C3CCS(=O)(=O)C3)CC2)cc1` (stereo not drawn), the activation was 1.59% (inactive).

For the compound `O=C(NCCCN1CCOCC1)c1cc(-c2ccccc2F)no1`, the activation was 2.58% (inactive).

For `Cc1oc(C)c2c(=O)cc(-c3ccc4c(c3)OCO4)cc(OC(=O)c3ccc(Cl)cc3)c12`, the activation was 5.82% (inactive).

For the compound `COCCNC(=O)c1ccc(Cn2c(SCC(=O)NCC3CCCO3)nc3ccc(Br)cc3c2=O)cc1` (stereo not drawn), the activation was 2.13% (inactive).

Take `COc1ccccc1Nc1c2c(nc3ccc(NC(=O)/C=C/c4cc(OC)c(OC)c(OC)c4)cc13)CCCC2`: the activation is -0.5% (inactive).

In the case of `Cc1ccccc1CNC(=O)Cn1c(C)c2cnn(-c3ccccc3)c(=O)c2c1C`, the activation was 3.52% (inactive).

Regarding `CC(C)c1ccc(OCC(O)CN2CCN(c3ccccn3)CC2)cc1` (stereo not drawn), the activation was 2.28% (inactive).

As to `CCOc1ccc(C(=O)Nc2nccs2)cc1[N+](=O)[O-]`, the activation is 6.87% (inactive).

As for `CC(C)c1ccc(Cn2c(COc3ccccc3)nc3ccccc32)cc1`, the activation is 32.7% (active).

`COc1cccc(CNC(=O)c2ccc3c(c2)N(Cc2ccc(C(F)(F)F)cc2)C(=O)c2ccccc2S3)c1OC`: the activation was 7.24% (inactive).

For the compound `COc1ccc(C(CNCC(=O)Nc2ccccc2F)N(C)C)cc1` (stereo not drawn), the activation is 0.114% (inactive).

In the case of `O=C(c1ccc2c(c1)N(Cc1ccccc1)C(=O)c1ccccc1S2(=O)=O)N1CCCC1`, the activation was 0.455% (inactive).

For `CCc1ccc(NC(=O)Cn2nnc(C(=O)NCc3ccc4c(c3)OCO4)c2N)cc1`, the activation is 0.807% (inactive).

`Cc1ccc(Cl)cc1NC(=O)/C(C#N)=C\c1cn(Cc2ccc(F)cc2)c2ccccc12`: the activation was 6.19% (inactive).

Consider `O=C1C(F)N([S+](=O)([O-])c2ccc3c(c2)OCCO3)CCN1[S+](=O)([O-])c1c(F)cccc1F` (stereo not drawn), for which the activation is -0.431% (inactive).

Consider `CCc1ccc(S(=O)(=O)Nc2cc3c(C(=O)OCc4ccccc4)c(C)oc3c3ccccc23)cc1`, for which the activation was 5.87% (inactive).

For `CSc1ccccc1-c1nnc(NC(=O)c2ccc3c(c2)OCCO3)o1`, the activation was 0.0799% (inactive).

Turning to `COc1ccc(CNC(=O)Cn2nnc(-c3ccc(S(C)(=O)=O)cc3)n2)cc1`, the activation was -0.202% (inactive).

With `COc1ccc(C(=O)NNC(=S)NC(=O)c2ccccc2)cc1`, the activation was 84.2% (active).

For the compound `COc1ccc(OCC(O)CNCCNc2nccc(C(F)(F)F)n2)cc1` (stereo not drawn), the activation was 1.81% (inactive).

On to `Cn1nnnc1SCCNCc1ccc(Cl)c(Cl)c1`, for which the activation is -0.329% (inactive).

As to `Cc1ccc2nc(COc3cccc(NC(=O)c4ccccc4Cl)c3)cc(=O)n2c1`, the activation was 0.0743% (inactive).

Regarding `O=C(NCCc1c[nH]c2ccccc12)C1CCN(Cc2ccc(Br)cc2)CC1`, the activation is 35.5% (active).

Consider `CC(C)(c1ccccc1)c1ccc(OCCN2CCCC2)cc1`, for which the activation was 35.8% (active).

As for `O=S(=O)(c1ccc2c(c1)OCCO2)N1CCN(S(=O)(=O)c2cc(F)ccc2F)CC1`, the activation was 6.6% (inactive).

As to `CCN(C(=O)Cn1cc(S(=O)(=O)N2CCN(c3ccccc3F)CC2)c2ccccc2c1=O)c1ccc(C)c(C)c1`, the activation was 11.2% (inactive).

Take `Cc1ccc2sc(N(Cc3cccnc3)C(=O)C3COc4ccccc4O3)nc2c1C` (stereo not drawn): the activation is 20.1% (inactive).

Regarding `Cc1cccc(CN2CCC(CNC(=O)Nc3ccc(F)c(Cl)c3)CC2)c1`, the activation is 42.5% (active).

Turning to `Cc1nc(-c2ccc(Cl)cc2)sc1C1(C)CC(c2ccccc2F)=NO1` (stereo not drawn), the activation was 6.23% (inactive).

Consider `CCOc1ccc(N(CC)S(=O)(=O)N2CCCC(C(=O)NCc3ccc(SC)cc3)C2)cc1` (stereo not drawn), for which the activation was 15.3% (inactive).

(Values after PubChem BioAssay AID504660 (National Center for Advancing Translational Sciences (NCATS), 2011).)
